MITF act: increases MITF-driven TRPM1 promoter luciferase signal; SK-MEL-5 TRPM1-promoter luciferase, 24 h; % of positive control, neutral wells = 0; activation, % at 12.5 µM; actives 0.75% (n = 300,000);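 active = mean activation of at least 80% with every replicate also reaching 80%; inconclusive = mean reaches 80% but some replicate falls short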;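 note: 0% = neutral control wells and 100% = parthenolide positive control wells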
esBAF inh: blocks esBAF chromatin remodeling in mouse ES cells; Bmi1-luciferase knock-in reporter, 24 h; 100% = twice the neutral-well signal; AID 602393; actives 2% (n = 350,000); reporter increase, % at 12.5 µM; in the data active = activation above about 40%; inconclusive = no clear call, values can overlap the other calls;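 note: 0% = median of the plate's neutral control wells and 100% = double that signal; a rise in the Bmi1 reporter signal indicates esBAF inhibition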
HSF1 inh: HSF1 inhibition. NIH3T3-HGL HSE-luciferase, MG132-induced, luminescence 8 h; hits give low values. activity change, negative = inhibition, % at 7.5 µM (by protocol). actives 0.77% (n = 300,000). AID 2098;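 active = more than half of replicate wells show activity change below -50%, luminescence cut by over half; inconclusive = some wells, but at most half, below -50%; inactive = no replicate well below -50%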;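 note: luciferase reports HSF-1 transcriptional activity via heat shock element; 0% = median of DMSO wells and -100% = zero luminescence signal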
HSF-1 act: increases HSF-1 driven luciferase reporter signal. NIH3T3-HGL HSF-1 luciferase reporter, MG132, 8 h; 100% = twice DMSO control signal. activation, % at 9 µM. actives 1.7% (n = 300,000). AID 504408;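 active = mean replicate activation of at least 50% with a set share of replicates each reaching 50%; inconclusive = only one of those two conditions met; inactive = mean below 50% and too few replicates reaching it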;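 note: 0% = median of the neutral control wells and 100% = twice that signal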
SMARCA2 activ: activators of SMARCA2 function | MG213 cells, MMTV-luciferase reporter, dexamethasone, overnight | activation, % at 9.1 µM | actives 1% (n = 370,000) | AID 652017; in the data active = activation above about 7.8%;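 note: 0% = vehicle wells and 100% = reference activator wells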
Wnt bcat act: Wnt/beta-catenin pathway activation | Wnt/beta-catenin reporter cell assay, activator, plate reader | activation, % at 9.35 µM | actives 1.2% (n = 300,000); in the data active = activation above about 30%, passing the limit was not always enough; inconclusive = no clear call, values can overlap the other calls;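 note: 0% = neutral control wells and 100% = positive control wells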
* = called active by the depositor; ? = inconclusive; · = not tested or not shown. Rows were chosen to be rich in hits. Some 4.3% of all compounds tested hit in one or more screens of this group.

SMILES	MITF act	esBAF inh	HSF1 inh	HSF-1 act	SMARCA2 activ	Wnt bcat act
C[C@@H]1CN([C@H](C)CO)C(=O)Cc2cc(NC(=O)C3CCCCC3)ccc2O[C@H]1CN(C)Cc1ccc2c(c1)OCO2	·	-1	·	·	·	·
C[C@H](NC(=O)[C@@H]1[C@@H](CO)[C@@H]2Cn3c(cccc3=O)[C@@H]2N1CCC(F)(F)F)c1ccccc1	·	-1	·	·	·	·
CC(C)Cc1ccc(/C=C/C(=O)N2CCCCC2)cc1	70	·	30	58*	5	-2
CC(=O)N(C)C[C@H]1Oc2ncc(C#Cc3cccnc3)cc2C(=O)N([C@@H](C)CO)C[C@@H]1C	·	-5	·	·	·	·
CCC(=O)Nc1ccc(-c2ccc(N3CCC(C)CC3)nn2)cc1	89*	48*	-16	-5	·	·
CO[C@H]1CC[C@H]2CCN(C)C(=O)[C@H](C)[C@@H](OC)CN(C)C(=O)c3cccc(C#N)c3OC[C@H]1O2	·	7	·	·	·	·
Cc1cc(/C(N)=N/OC(=O)c2ccc(Cl)cc2)no1	·	45	32	64*	4	0
O=C(N/N=C/C(Br)=C/c1ccccc1)c1ccncc1	-18	·	8	34	-4	8
O=C(Nc1ccc2c(c1)[C@@H]1C[C@H](CC(=O)N3CCCCC3)O[C@H](CO)[C@@H]1O2)NC1CCCC1	·	-5	·	·	·	·
COc1ccc(NC(=O)c2sc3nc(C)cc(C)c3c2N)c(OC)c1	·	·	2	2	5	0
C[C@@H]1CCCCO[C@@H](CN(C)Cc2ccncc2)[C@H](C)CN([C@@H](C)CO)C(=O)c2cc(NC(=O)Nc3ccc4c(c3)OCO4)ccc2O1	·	62*	·	·	·	·
CN=c1scc(-c2ccccc2F)n1/N=C(\C)c1cccnc1	17	·	26	78*	2	19
O=C(Cc1ccccc1)Nc1ccc(-c2nnc(-c3ccco3)o2)cc1	·	14	2	2	1	·
O=C(CSc1nnc(COc2ccc3c(c2)CCCC3)o1)Nc1ccc(F)cc1	-2	-2	-58*	-67	3	·
C[C@H](CO)N1C[C@H](C)[C@H](CN(C)C(=O)NC2CCCCC2)Oc2ccc(NC(=O)C3CCCCC3)cc2CC1=O	·	0	·	·	·	·
Nc1cccc(/C=C/c2ccncc2)c1	19	·	8	54*	-2	5
CN(c1ccccc1)c1nc(N)c([N+](=O)[O-])c(N2CCCCCC2)n1	·	·	51	78*	-2	-1
C[C@@H]1CN([C@H](C)CO)C(=O)c2cc(NS(=O)(=O)c3ccccc3)ccc2O[C@@H]1CN(C)Cc1ccc(C(=O)O)cc1	·	0	·	·	·	·
O=C(Nc1ccc(Nc2ccccc2)cc1)c1ccc(Br)o1	41	57*	19	23	3	29
C[C@@H]1CN([C@@H](C)CO)C(=O)c2cc(C3=CCCC3)cnc2O[C@@H]1CN(C)S(=O)(=O)c1cn(C)cn1	·	-4	·	·	·	·
Cc1ccc(NC(=O)c2oc3ccccc3c2C)nc1	20	·	35	56*	2	?
C[C@@H]1CN([C@H](C)CO)C(=O)c2cccc(NC(=O)Nc3ccc4c(c3)OCO4)c2O[C@H]1CN(C)C(=O)Nc1cccc2ccccc12	·	4	·	·	·	·
CN(C)c1ncnc2c1ncn2CCn1cnc2c(N(C)C)ncnc21	-4	0	·	·	-2	0
Cc1ccc(/C=C/C(=O)Nc2ccc([N+](=O)[O-])cc2)o1	56	64*	-2	8	4	10
Cc1cc(-c2ccc(C)c(S(=O)(=O)NCCC(C)N3CCCCCC3)c2)on1 (stereo not given)	-10	-8	-67*	-73	3	0
SMILES	MITF act	esBAF inh	HSF1 inh	HSF-1 act	SMARCA2 activ	Wnt bcat act
O=C(Nc1ccc2ccccc2n1)c1ccccc1Cl	57	17	28	61*	4	36*
COc1cc(OC)cc(C(=O)O/N=C(\N)c2ccccn2)c1	·	·	30	55*	5	52*
CCC(c1nnnn1Cc1ccco1)N(Cc1cc2cc(C)cc(C)c2[nH]c1=O)CC1CCCO1 (stereo not given)	-14	-8	52	64*	0	·
COc1ccc(C(=O)Nc2cccc3c2CCCC3)c(OC)c1	·	·	·	·	-1	36*
Brc1ccc(-c2noc(C3CCCCC3)n2)cc1	58	·	-6	-29	1	56*
O=C(Nc1ccc(Br)cc1)Nc1ccccc1Cl	82*	?	25	58*	0	31*
C[C@H](CO)N1C[C@H](C)[C@@H](CN(C)S(=O)(=O)c2ccc(Cl)cc2)Oc2ccc(NC(=O)c3ccncc3)cc2CC1=O	·	-1	·	·	·	·
CC(=O)NCCC(=O)Nc1nc(-c2cccs2)c(-c2cccs2)s1	15	·	133	182*	-2	-1
CC(C)NC(=O)Nc1ccc2c(c1)C(=O)N([C@@H](C)CO)C[C@H](C)[C@@H](CN(C)S(=O)(=O)c1cn(C)cn1)OCCCC[C@H](C)O2	·	-5	·	·	·	·
C[C@@H]1CN([C@@H](C)CO)C(=O)c2cc(NC(=O)Cc3ccccc3)ccc2O[C@H]1CN(C)C(=O)Nc1ccc(F)cc1	·	7	·	·	·	·
